# Hedgehog inh: Sonic Hedgehog pathway inhibition; Shh-LIGHT2 Gli-luciferase reporter, 30 h; AID 2313; inhibition, % (no concentration beside the values); 2.1% of 22,000 active;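 active = mean inhibition across valid replicates above about 65%, limit read from the data; inconclusive = mean under the limit, yet half or more replicates past it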;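 also: pathway switched on by Shh-conditioned medium diluted 1 in 25 in low serum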
# MITF inh: inhibitors of MITF. TRPM1 promoter luciferase, luminescence, 24 h. inhibition, % (test concentration not listed). 0.28% of 37,000 active. AID 2240; in the data active = inhibition above about 85%; inconclusive = no clear call, values can overlap the other calls; inactive = below about 68%;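 also: human melanocyte line stably carrying TRPM1 promoter luciferase reporter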
# PD-1 reverse act: reversal of PD-1 mediated T-cell inhibition | AID 2316 | activation, % (no concentration beside the values) | primary human CD4 T cells, PD-L1 beads, CellTiter-Glo 96 h | 29,000 tested, under 10 active; call rule not given here;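 also: 0% = median vehicle wells and 100% = positive control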
# NOMO-1 viab: STK33 inhibitor candidate reducing NOMO-1 cell viability | NOMO-1 AML viability, CellTiter-Glo luminescence, 72 h | inhibition, % (no concentration beside the values) | 7.5% of 37,000 active | AID 2330; in the data active = inhibition above about 80%; inconclusive = no clear call, values can overlap the other calls
# The depositor's hits bear a star; u = inconclusive; x = no result shown. Hits are enriched below; roughly 8.1% of the tested compounds scored in any of these assays.
SMILES,Hedgehog inh,MITF inh,PD-1 reverse act,NOMO-1 viab
C[C@H](CO)N1C[C@H](C)[C@H](CN(C)Cc2ccc(Oc3ccccc3)cc2)Oc2ccc(NS(=O)(=O)c3ccccc3)cc2C1=O,41,3,-2,u
C[C@@H]1CN([C@@H](C)CO)C(=O)c2cccc(N(C)C)c2O[C@@H]1CN(C)Cc1ccc(C(=O)Nc2ccccc2N)cc1,x,12,-2,128*
C[C@H]1CN([C@@H](C)CO)C(=O)c2cccc(NC(=O)c3ccc(-c4nccs4)cc3)c2O[C@H]1CN(C)Cc1ccc(C(=O)Nc2ccccc2N)cc1,x,-1,-2,101*
C[C@@H]1CN([C@@H](C)CO)C(=O)Cc2cc(NC(=O)NC3CCCCC3)ccc2O[C@@H]1CN(C)S(=O)(=O)c1ccc(F)cc1,-7,-14,x,6
C[C@H]1CN([C@@H](C)CO)C(=O)Cc2cc(NS(=O)(=O)c3ccc(F)cc3)ccc2O[C@H]1CN(C)Cc1ccc(-c2ccccc2)cc1,-5,0,2,108*
Cc1noc(C)c1NC(=O)Nc1ccc2c(c1)C(=O)N([C@@H](C)CO)C[C@H](C)[C@H](CN(C)Cc1ccc(C(=O)Nc3ccccc3N)cc1)O2,x,-18,1,-5
Cc1ccc(C(=O)c2coc3ccc(O)cc23)o1,-30,26,-2,41
C[C@@H]1CN([C@@H](C)CO)C(=O)Cc2cc(NS(=O)(=O)c3ccc(F)cc3)ccc2O[C@@H]1CN(C)Cc1ccc(Oc2ccccc2)cc1,30,39,x,122*
C[C@@H]1CN([C@@H](C)CO)C(=O)c2cc(NS(=O)(=O)c3ccc(F)cc3)ccc2O[C@H]1CN(C)Cc1ccc(Oc2ccccc2)cc1,x,27,-2,98*
C[C@@H]1CN([C@H](C)CO)C(=O)c2cccc(NC(=O)Nc3ccc(C(F)(F)F)cc3)c2O[C@H]1CN(C)C(=O)Nc1ccccc1,-14,12,-2,93*
O=C(CSc1nc2cc3ccccc3cc2[nH]1)Nc1ccccc1Cl,x,26,x,108*
C[C@@H]1CN([C@H](C)CO)C(=O)c2cccc(NC(=O)c3ccc(-c4nccs4)cc3)c2O[C@@H]1CN(C)Cc1ccc(C(=O)Nc2ccccc2N)cc1,x,58,-4,142*
CO/N=C(/C(=O)N[C@@H]1C(=O)N2C(C(=O)O)=C(COC(C)=O)CS[C@H]12)c1csc(N)n1,-25,9,x,2
C[C@@H]1CN([C@H](C)CO)C(=O)c2cccc(N(C)C)c2O[C@H]1CN(C)Cc1ccncc1,-11,-5,x,35
COC(=O)c1ccc(C2C(C(=O)Nc3cc(OC)c(Cl)cc3OC)=C(C)Nc3ncnn32)cc1 (stereo unspecified),x,-2,-3,21
O=C(CSc1nnc(Cc2ccccc2)o1)N1c2ccccc2Sc2ccccc21,x,3,-1,-5
O=C1/C(=C/c2c[nH]c3ccccc23)CSc2ccccc21,x,-8,1,113*
C[C@@H]1CN([C@H](C)CO)C(=O)c2cc(NC(=O)CCC(F)(F)F)ccc2O[C@@H]1CN(C)Cc1ccc(C(=O)Nc2ccccc2N)cc1,x,15,-3,104*
CNC[C@@H]1Oc2ccc(NS(=O)(=O)c3ccc(C)cc3)cc2C(=O)N([C@H](C)CO)C[C@H]1C,x,7,0,-4
CN(Cc1nc(-c2cccnc2)no1)S(=O)(=O)c1ccc(Br)cc1,x,-18,0,27
COc1ccc(S(=O)(=O)N(C)C[C@@H]2Oc3c(NC(=O)NC4CCCCC4)cccc3C(=O)N([C@H](C)CO)C[C@@H]2C)cc1,7,0,0,14
O=C(/C=C/c1ccc(O)c(O)c1)OCCc1ccccc1,77*,-32,-11,141*
O=C(c1ccccc1)c1ccc(-c2ccccc2)cc1,-121,-19,-1,91*
C[C@@H]1CCCCO[C@@H](CN(C)S(=O)(=O)c2ccc(Cl)cc2)[C@@H](C)CN([C@H](C)CO)C(=O)c2cc(NS(=O)(=O)c3ccc(Cl)cc3)ccc2O1,71*,53,x,91*
COc1ccc([N+](=O)[O-])cc1NC(=O)COc1ccc(Br)cc1Cl,x,9,x,11
SMILES,Hedgehog inh,MITF inh,PD-1 reverse act,NOMO-1 viab
COc1ccc(S(=O)(=O)Nc2ccc3c(c2)C(=O)N([C@@H](C)CO)C[C@@H](C)[C@H](CN(C)Cc2ccc(-c4ccccc4)cc2)O3)cc1,15,35,2,122*
Cc1ccc(S(=O)(=O)Nc2cccc3c2O[C@H](CN(C)Cc2ccc(C(=O)Nc4ccccc4N)cc2)[C@@H](C)CN([C@@H](C)CO)C3=O)cc1,x,33,-1,121*
C[C@@H]1CN([C@H](C)CO)C(=O)Cc2cc(NS(C)(=O)=O)ccc2O[C@@H]1CN(C)Cc1ccc(Cl)c(Cl)c1,47,-5,-2,23
C[C@@H]1CN([C@@H](C)CO)C(=O)c2cccc(NC(=O)Nc3ccc(F)cc3)c2O[C@@H]1CN(C)Cc1ccc(-c2ccccc2)cc1,-22,6,-1,99*
O=C(Nc1ncc(C(F)(F)F)cc1Cl)C1COc2ccccc2O1 (stereo unspecified),x,-17,2,4
COc1ccc(CN(C)C[C@@H]2Oc3ccc(NS(=O)(=O)c4cccs4)cc3C(=O)N([C@@H](C)CO)C[C@H]2C)cc1,11,-10,0,9
Cc1onc(-c2c(Cl)cccc2Cl)c1-c1csc(CCn2c(=O)oc3ccccc32)n1,62,28,-10,55
Cc1cc(Cl)cc(Br)c1OCCCSc1ncccn1,x,-120,0,21
C[C@@H]1CN([C@@H](C)CO)C(=O)c2cccc(NC(=O)Nc3ccccc3)c2O[C@H]1CN(C)C(=O)Nc1ccc(C(F)(F)F)cc1,31,0,-2,44
Cc1noc(C)c1S(=O)(=O)Nc1ccc2c(c1)C(=O)N([C@@H](C)CO)C[C@H](C)[C@H](CN(C)C(=O)NC(C)C)O2,-49,-5,0,3
O=C(/C=C/c1ccccc1)Oc1ccccc1,x,8,-4,48
Cc1cc(C(=O)Nc2cccc3c2O[C@H](CN(C)C(=O)Nc2cccc4ccccc24)[C@@H](C)CN([C@H](C)CO)C3=O)n(C)n1,8,1,0,14
Cc1cccc(C)c1OCC(=O)Nc1cccc(C(=O)O)c1,x,21,3,2
COc1cc2c3cc1Oc1c(OC)c(OC)cc4c1[C@@H](Cc1ccc(OC(=O)c5ccc([N+](=O)[O-])cc5)c(c1)Oc1ccc(cc1)C[C@@H]3N(C)CC2)N(C)CC4,-27,-2,-1,98*
C[C@H](CO)N1C[C@H](C)[C@H](CN(C)CC2CCCCC2)Oc2ccc(NS(=O)(=O)c3ccc(F)cc3)cc2CC1=O,-10,-7,x,104*

# Compound activity from PubChem.
